B1: chr5:136977529:136977630:-|3pUTR|ENSG00000152377|msi1|FALSE|unique (ssRNA)
RNA: GGGAGUUCUACAGUCCGACGAUCACAAGCCAUCUCUUUCAUUUCUGCUUGAAGCCCCUUGGCUGCAGCAAUCCUGUCUGCCAUAGGUUUCUUCCUUCCUUACCUACUCAAGGGCUUUUUCUAAGGCAUGCACACAUAUCUCCUCAACAGAGGAUUGAGCAUCA
B2: chr12:100625254:100625355:+|3pUTR|ENSG00000139354|unk|total|mutant (ssRNA)
RNA: GGGAGUUCUACAGUCCGACGAUCAUAUGUAUUAAAUAUGGAGUUCAUAUACCUGCUAAUAUCAACGGUGGUGCUCUUACUAUCCGUUAAUUGCAUUUUGGUUAAAAAAAAAAAAGCAACAGUUUGGCACUUGUCCUACAAAAGCAACAGAGGAUUGAGCAUCA
B3: chr3:48857559:48857660:-|3pUTR|ENSG00000178537|unk|total|mutant (ssRNA)
RNA: GGGAGUUCUACAGUCCGACGAUCGGCUGAAGGCUGCUCAAGUUCACUUCUGGAUGCUGGAAGCUGUCGUUGAGGAGAAGGAGCCGUAAGCAGAACUAAGCAGUCUUGGAGGGCAAGGGGAGGGGAAUGGUGAGAUCCGAGCCCCAACAGAGGAUUGAGCAUCA
B4: chr2:20282997:20283108:-|CDS|ENSG00000055917|unk|total|mutant (ssRNA)
RNA: GGGAGUUCUACAGUCCGACGAUCACUAAUCUGCAAUCUAAUUCAUUUUAUGGAAGCAGUUCUUUGACUAACCGCUCCCAGAGCCGUUCUUUAUUUUCUCAUGGACCUGGUCAACCUGGAAGUACAUCUCUUGGCUUUGGAAGUCAACAGAGGAUUGAGCAUCA
B5: chr17:10306458:10306629:-|CDS|ENSG00000006788|control|control|control (ssRNA)
RNA: GGGAGUUCUACAGUCCGACGAUCCCACCUGGAGCGGAUGAAGAAGAACCUGGAGCAGACGGUGAAGGACCUGCAGCACCGUCUAGAUGAGGCUGAACAACUGGCGCUGAAGGGCGGGAAGAAGCAGAUCCAGAAACUGGAGAACAACAGAGGAUUGAGCAUCA
B6: chr17:57972098:57972209:-|3pUTR|ENSG00000136451|unk|total|mutant (ssRNA)
RNA: GGGAGUUCUACAGUCCGACGAUCCCCGAAUGUGGUUGUCAGAACCCUGAAAGUAUCCGUUCUAAAAAAAAAAAGAUAUAUACCCGAAGUAAUUGUUUUAUCAAUUCAUUGUAUAAUAAACAGGAGUGAGACUUCAUUGUAUGACAACAGAGGAUUGAGCAUCA
B7: ENSG00000186472:stop:overlap|stop_codon|ENSG00000186472|stop_codon|NA|stop_codon (ssRNA)
RNA: GGGAGUUCUACAGUCCGACGAUCUUUCUUGUAAAUGGAAAUUUUAUCAUGUGUAUAGAUUCUGUAGCAUGCUUUUCUUUAUUUAGUUUUACUUUAUUCCUUUAUUGUUCUGUUUCUUGAUUGUUUGCUUGAUUUGUUUGGUGUCAACAGAGGAUUGAGCAUCA
B8: chr7:152122106:152122213:+|3pUTR|ENSG00000178234|unk|FALSE|unique (ssRNA)
RNA: GGGAGUUCUACAGUCCGACGAUCAGUGGUUUUUAUCUGAUCAGGAACUUGUCAUGAUUUCCUUUCUUAGACUUCAUAGGAGAUAGUGCUUUAAAAAAAAAAAAAACUUCUAUUAUUUGUUUAGUAUGUUGUAAGUAGAUCAUUCAACAGAGGAUUGAGCAUCA
B9: chr3:45823315:45826332:-|three_prime_utr|ENSG00000163818|control|control|control (ssRNA)
RNA: GGGAGUUCUACAGUCCGACGAUCUCAGGCAUGUAUUUUGAAAAGCAUUUUGUCAUAUCCCCUCUCCUUAUUUUUCUAAUAUUUAGACUUUGAAUAUUUAGAACUAGAGUUCCUAUUUUCAGCUAGUUGAAAACAGAGAAAACCCAACAGAGGAUUGAGCAUCA
B10: chr7:152122106:152122213:+|3pUTR|ENSG00000178234|unk|total|mutant (ssRNA)
RNA: B8 RNA with U67C, A68C, U76C, A77C, U83C, A84C, U121C, A122C, U135C, A136C
B11: chr8:72021249:72022905:-|three_prime_utr|ENSG00000104321|control|control|control (ssRNA)
RNA: GGGAGUUCUACAGUCCGACGAUCGCAGAUAUGUUCAAAUUGGACUGGACUUUGAUGAGAUAUAAUCUCAUUAUUUGAAUGGGUAGAAAAUGAAUUUGCUAGAACACACAUUUUUAAUGAAAAGAAGUAAUAAAUGUAACUAUUCAACAGAGGAUUGAGCAUCA
B12: ENSG00000136451:be:win_3801|3pUTR|ENSG00000136451|bound_else_gene|NA|bound_elsewhere_windowed (ssRNA)
RNA: GGGAGUUCUACAGUCCGACGAUCACCCCUAAGCUAGAAUGUGGUUGUCAGAACCCUGAAAGUAUUAGUUCUAAAAAAAAAAAGAUAUAUACUAGAAGUAAUUGUUUUAUCAAUUCAUUGUAUAAUAAACAGGAGUGAGACUUCCAACAGAGGAUUGAGCAUCA
B13: chr18:2804133:2804242:+|3pUTR|ENSG00000101596|unk|FALSE|unique (ssRNA)
RNA: GGGAGUUCUACAGUCCGACGAUCGGUUAAAGAGAAAUGACUUUUUAGGAACUAGACUUGAACGUAUAAUUAAUAUGUGGAACUAGUUUGCUUUUAUAAUUCAUUGUAUCAAGAAGGAGUCAUGUUUUAAAUCCAAGGCAUUGACAACAGAGGAUUGAGCAUCA
B14: ENSG00000136451:be:win_3751|3pUTR|ENSG00000136451|bound_else_gene|NA|bound_elsewhere_windowed (ssRNA)
RNA: GGGAGUUCUACAGUCCGACGAUCCUCCACAGUGGUCCAAGGAGCAGUCCUCAGUGGGGGCAGGUGUGGGCCCUACCCCUAAGCUAGAAUGUGGUUGUCAGAACCCUGAAAGUAUUAGUUCUAAAAAAAAAAAGAUAUAUACUACAACAGAGGAUUGAGCAUCA
B15: chr1:67413009:67413110:-|3pUTR|ENSG00000142864|unk|FALSE|unique (ssRNA)
RNA: GGGAGUUCUACAGUCCGACGAUCCUGAAUUUUAUCUGUUUUAAAAAUGAACUUCUCCCGCUACACAGAAGUAACAAAUAUGGUAGUCAGUUUUGUAUUUAGAAAUGUAUUGGUAGCAGGGAUGUUUUCAUAAUUUUCAGAGAUCAACAGAGGAUUGAGCAUCA
B16: chr1:67413009:67413110:-|3pUTR|ENSG00000142864|unk|total|mutant (ssRNA)
RNA: B15 RNA with U83C, A84C, U99C, A100C, U113C, A114C
B17: chr17:57972098:57972209:-|3pUTR|ENSG00000136451|unk|FALSE|bound_elsewhere (ssRNA)
RNA: B6 RNA with C25U, C26A, C56U, C57A, C83U, C84A

Experimental findings from article PMC12136788 are described below.

Positions count from the first letter of the chain named. In all, about 5,800 sequences were measured (“enrichment r”: median about 0.54, highest 2% from about 16 on). The sample as a whole holds a higher share of the highest values than the screen did.

For this assay, the target named is MSI1 full-length (mouse, UniProt Q61474 1-362). Description: nsRBNS (natural sequence RNA bind-n-seq); RBNS binding buffer (assumed for nsRBNS): 25 mM Tris pH 7.5, 150 mM KCl, 3 mM MgCl2, 0.01% Triton X-100, 500 ug/ml BSA, 20 U/ml SUPERase-In, 4 C; UNK is unkempt and MSI1 is Musashi-1; names of the RNAs are library labels; protein concentration not given here; high values mean tight binding.
Sequence of MSI1 full-length (Q61474 whole entry): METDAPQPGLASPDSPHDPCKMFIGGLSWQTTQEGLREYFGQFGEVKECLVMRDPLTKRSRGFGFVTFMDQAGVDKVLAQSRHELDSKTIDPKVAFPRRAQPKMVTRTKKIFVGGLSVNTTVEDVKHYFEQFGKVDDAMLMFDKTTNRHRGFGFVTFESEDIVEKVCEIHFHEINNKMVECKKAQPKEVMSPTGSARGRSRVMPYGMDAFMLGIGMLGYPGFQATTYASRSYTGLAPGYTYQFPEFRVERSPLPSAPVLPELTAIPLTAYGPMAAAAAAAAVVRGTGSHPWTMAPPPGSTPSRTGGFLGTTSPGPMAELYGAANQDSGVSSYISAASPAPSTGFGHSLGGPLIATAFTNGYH
With B1, the binding signal worked out at 0.506 enrichment R. As for B2, the figure is 0.371 enrichment R; as for B3, 0.595 enrichment R. For B4, the binding signal was 0.305 enrichment R.

The molecule B5 showed a binding signal of 0.485 enrichment R. B6 displayed a binding signal of 0.711 enrichment R. The figure for B7 is 0.35 enrichment R; for B8 it is 20.2 enrichment R. As for B9, the figure is 5.79 enrichment R; as for B10, 1.74 enrichment R; as for B11, 2.75 enrichment R. As for B12, the figure is 16.4 enrichment R; as for B13, 1.24 enrichment R. In turn, B14 yielded a binding signal of 1.89 enrichment R.

Turning to B15, the binding signal turned out to be 41.4 enrichment R. As for B16, the figure is 0.413 enrichment R. As for B17, the figure is 29.3 enrichment R.
